Bioassay records deposited in PubChem by National Center for Advancing Translational Sciences (NCATS).
Only a selection was taken, and hits are over-represented in it overall.
ERK EGF block – blocks ERK signaling stimulated by EGF | HEK293-V1b, EGF-stimulated phospho-ERK AlphaScreen | Potency, µM (titrated, usually from 11.5 µM), for inactives: at the highest dose activity change, negative = inhibition, usual class: inhibitors | 130,000 compounds, 0.41% hits | AID 1454;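 note: plate controls were stimulated vehicle wells for no effect and unstimulated vehicle basal for full effect; nearly all actives have a fitted effect of over 55% in size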
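HEK293 cells stably expressing V1b receptor, serum-reduced (1% FBS) overnight, pretreated 30 min with compound, then stimulated 5 min with 25 nM EGF; phospho-ERK detected by AlphaScreen SureFire. AC50 from Hill fits, normalized to DMSO and EGF.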
NPSR antagonist – blocks cAMP signaling of the human neuropeptide S receptor | CHO-NPSR cells, cAMP TR-FRET, antagonist mode | Potency, µM (series often up to 38.3 µM), without a hit: at the top dose activity change, negative = inhibition, most hits filed as inhibitors | 220,000 compounds, 1% hits; note: nearly all actives have a fitted effect of over 50% in size
Target sequence (Q6W5P4 whole entry, looked up): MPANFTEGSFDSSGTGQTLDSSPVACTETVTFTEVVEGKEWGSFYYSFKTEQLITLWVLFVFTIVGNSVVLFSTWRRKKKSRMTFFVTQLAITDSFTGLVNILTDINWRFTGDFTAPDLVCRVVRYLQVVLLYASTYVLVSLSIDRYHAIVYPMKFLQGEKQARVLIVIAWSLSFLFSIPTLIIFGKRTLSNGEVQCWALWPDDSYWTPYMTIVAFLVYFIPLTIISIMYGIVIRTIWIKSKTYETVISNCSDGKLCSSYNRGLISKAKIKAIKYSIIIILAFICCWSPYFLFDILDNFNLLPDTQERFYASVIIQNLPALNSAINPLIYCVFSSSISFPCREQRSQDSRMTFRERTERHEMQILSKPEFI
IMPase Li cell – IMPase inhibition in cells with lithium potentiation | CHO-M1 cells, IP1 TR-FRET (IP-One), carbachol + lithium | Potency, µM (top dose mostly 59.4 µM), for the others: top-dose activity, negative = IMPase inhibition, actives largely listed as inhibitors | 210,000 compounds, 0.35% hits | AID 1457;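 note: IP1 builds up when IMPase is blocked and the TR-FRET signal falls; plate controls were basal vehicle for no effect and high inhibitor control for full effect; nearly all actives have a fitted effect of over 50% in size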
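Test compounds were applied to CHO-M1 cells previously cultured for 16–30 h at 2000 per well. A small lithium amount accompanied them; after 30 min at 37C, IP1 was quantified by TR-FRET.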
* marks the source's active call; other numbers are inactive results; ? = inconclusive; / = no result shown; ! = repeats disagree; [ ] = dose if it differs, or a comment. Calls come from the whole dose curve; as a rule, active = well fitted curve in the direction sought with a large enough effect; inconclusive = small, poorly fitted or top-dose-only effect, or another doubt; inactive = no such curve, though single readings can be large; an effect the other way counts as inactive or inconclusive. Unless noted, % is set by controls: 0 for no effect and ±100 for the full control effect; potency is the fitted concentration of half-maximal effect.

SMILES	ERK EGF block	NPSR antagonist	IMPase Li cell
Cc1ccc(Cl)cc1NC(=S)N/N=C/c1cccc2ccccc12	7%[57.5 µM]	27%	/
Cc1ccc(NCC(=O)c2ccccc2)cc1Cl	/	5%[46.1 µM]	11%[38.3 µM]
Cc1ccc(-n2c(O)c(C=Nc3ccccc3-c3n[nH]c(=S)[nH]c3=O)c3ccccc3c2=O)cc1C	14%	1.3µM*	6%
O=C(c1ccc(-c2ccccc2)cc1)C1CCCN(Cc2ccncc2)C1 (stereo not drawn)	?	20%	-7%
COc1ccc2nc3ccccc3nc2c1N	28µM*	-36%	/
N#CCCn1cc(/C=N/N=C2\NC(=O)C(CC(=O)O)S2)c(-c2ccc(F)cc2)n1 (stereo not drawn)	8%[57.5 µM]	-18%	/
COc1ccc2oc(-c3ccccc3)c(OC)c(=O)c2c1	2%	/	22%
Cc1cccc(NC(=O)CSc2nc(-c3ccccc3)c(C#N)c(=O)[nH]2)c1C	/	1%[46.1 µM]	10µM*
N#CC(C#N)=c1ccc2c(c1)NC1(CCCCC1)N=2	/	10µM*	158%[38.3 µM]
Cc1ccc(NC2=C(N3CCCCC3)C(=O)c3ccccc3C2=O)cc1	/	-22%[46.1 µM]	/
CCOC(=O)C(C)(C)[C@H](O)C(C)C	/	/	-5%
O=C(CSc1nc(C2CCCCC2)nc2ccccc12)NCc1ccco1	8%	-52%	3%
C[C@H]1C(O)[C@@]23CCC4C5(C=[N+](CCO)C[C@]4(C)CCC5)C2C[C@@H]1C3 (stereo partly drawn)	-2%	/	1%
Cc1cccc(Cl)c1NC[C@H](O)CN1CCN(C)CC1	/	/	1%
CCOC(=O)/C(C#N)=C\c1ccc(CC)s1	/	-14%[46.1 µM]	12%[38.3 µM]
O=C(NC(NC(=S)Nc1ccccc1)C(Cl)(Cl)Cl)c1cccc(Cl)c1 (stereo not drawn)	/	13µM*	9%[38.3 µM]
CCOC(=O)c1sc(NC(=O)CSc2nnnn2-c2ccc(C)c(C)c2)nc1C	/	-14%[46.1 µM]	-13%[38.3 µM]
Cc1cc(C)c(Nc2cc(S(=O)(=O)O)c(N)c3c2C(=O)c2ccccc2C3=O)c(C)c1	22µM*	5µM*	81%
C#C[C@]1(O)CCC2C3CCC4=Cc5oncc5C[C@@]4(C)C3CC[C@@]21C (stereo partly drawn)	-12%	/	/
Cc1cc(SC(C)C(=O)O)nc2ccccc12 (stereo not drawn)	3%	42%	?
O=C(Nc1nc(-c2ccc(F)cc2)cs1)c1ccc(N2C(=O)CCC2=O)cc1	?	-16%	-2%
COC(=O)c1cc(C)sc1NC(=O)C1CC=CCC1C(=O)O (stereo not drawn)	/	?	11µM*
CC(C)N(C(=O)COC(=O)c1ccccc1C(=O)c1ccc(Cl)c([N+](=O)[O-])c1)C(C)C	4%	?	22%
COc1ccc(OCC(=O)Nc2cc(-c3nn4c(C)nnc4s3)ccc2C)cc1	/	8%[46.1 µM]	-19%[38.3 µM]
COC(=O)[C@@H](NC(=O)N1CCc2nc(COc3ccccc3)c3c(c2C1)CO[C@@H](C)C3)C(C)C	/	/	-3%
SMILES	ERK EGF block	NPSR antagonist	IMPase Li cell
OCCNc1ncnc2ccc(Br)cc12	/	4%[46.1 µM]	/
O=C(O)Cc1[nH]cnc1C(=O)O	/	/	2%
O=C1C(Cl)=C(N2CCN(c3ccccc3[N+](=O)[O-])CC2)C(=O)c2ccccc21	25µM*	10µM*	33%
CC1=N/C(=C\c2ccc3c(c2)OCO3)C(=O)N1c1ccc(C(=O)O)cc1	5%	-25%	4%
COC1=C(Nc2ccccc2)C(=O)c2ccccc2C1=O	14µM*	-28%	71%
Cc1ccccc1NC1=C/C(=N\S(=O)(=O)c2cccs2)c2ccccc2C1=O	/	3.2µM*	52%[38.3 µM]
CC(=O)Nc1ccc(NC2=C/C(=N/S(=O)(=O)c3cccs3)c3ccccc3C2=O)cc1	?	7.9µM*	54%
N#CC(C#N)=C1NC2(CCCCC2)Cc2ccccc21	-24%[57.5 µM]	-15%	/
Cn1c(=O)c2c(nc(CN3CCN(C(c4ccccc4)c4ccccc4)CC3)n2CC(N)=O)n(C)c1=O	/	0%[46.1 µM]	16%[38.3 µM]
C=C(C)[C@H]1CC=C(CO)CC1	/	/	0%
C[C@@H]1CC=C[C@H]2[C@H]1C(=O)N(Cc1ccccc1)[C@H]2c1ccc(F)c(Br)c1	-1%[57.5 µM]	4µM*	/
O=C(NCc1cccnc1)/C(=C/c1ccc(-c2ccc(Cl)cc2)o1)S(=O)(=O)c1ccccc1	/	10µM*	17%[38.3 µM]
O=c1[nH][nH]c2cc(=O)n(-c3cccc(C(F)(F)F)c3)nc12	-4%	-10%	4%
NC(=O)/N=C(\N)NC(=O)c1ccccc1	/	/	-5%
CNC(=S)N/N=C1\C(=O)c2cccc3cccc1c23	/	3.2µM*	22%[38.3 µM]
c1ccc2c(c1)CCN(c1ncnc3c1[nH]c1ccccc13)C2	/	?	37%[38.3 µM]
CCNc1ncc2nc(-c3cccs3)c(=O)n(Cc3cccc(OC)c3)c2n1	/	/	2µM*
CCN1C(=O)/C(=C2/C=Cc3ccccc3N2CC)SC1=S	16µM*	-46%	-1%
COC(=O)c1sc2cc(=O)n(-c3cccc(C(F)(F)F)c3)nc2c1O	0%	10µM*	33%
CC1CCCC/C1=N/Nc1ccc([N+](=O)[O-])cc1[N+](=O)[O-] (stereo not drawn)	/	-9%[46.1 µM]	7%[38.3 µM]
N#CC1(O)CCCCC1	/	/	3%
O=C1NCN(c2ccccc2)C12CCN(CCCC(c1ccc(F)cc1)c1ccc(F)cc1)CC2	?	13µM*	20%
CCn1c(O)c(N=NC(=S)NCC2CCCO2)c2ccccc21 (stereo not drawn)	?	7.9µM*	2%
O=C1C(Cl)=C(Nc2ccccc2)C(=O)c2ccccc21	?	?	36%
Cc1cc(C)cc([N+](=O)[O-])c1	/	/	3%
SMILES	ERK EGF block	NPSR antagonist	IMPase Li cell
COc1ccc(-c2nc3ccccc3n2Cc2ccccc2)cc1	/	?	12%[38.3 µM]
O[C@@H]([C@H](O)[C@@H](O)CBr)[C@@H](O)CBr	/	/	1%
Cc1ccc2nc(-c3ccccn3)c(Nc3ccccc3C)n2c1	?	13µM*	17%
O=S(=O)(c1ccc(Cl)c(NC(=S)N/N=C/c2ccc(O)cc2)c1)N1CCOCC1	28µM*	-26%	21%
O=C(OCC1CO1)C1CCCCC1C(=O)OCC1CO1 (stereo not drawn)	/	/	11%
Brc1ccc(-c2nn3c(-c4ccco4)nnc3s2)o1	/	?	11µM*
COc1cc(O)c(C(=O)/C=C/c2ccc(OC)c(O)c2)c(OC)c1	?	/	36%
N[C@@H](CSCc1ccc(I)cc1)C(=O)O	/	/	-1%
COc1ccc(/C(=C\C(=O)O)c2nccc3cc(OC)c(OC)cc23)cc1OC	-15%	/	3%
Cc1cc(N/N=C/c2ccc([N+](=O)[O-])o2)nc2ccccc12	?	-17%	18%
CCCCS(=O)(=O)N1CCc2nc(-c3ccc(OC)cc3C)c3c(c2C1)CO[C@@H](c1ccccc1)C3	/	/	9%
S=c1[nH]nc(Nc2cccc3ccccc23)s1	1%[57.5 µM]	15%	/
C=CC1=C(C(=O)O)N2C(=O)[C@@H](NC(=O)C(N=O)c3csc(N)n3)[C@H]2SC1 (stereo partly drawn)	/	/	-23%
Cc1ccc(-n2c(O)c(C=Nc3ccccc3-c3n[nH]c(=S)[nH]c3=O)c3ccccc3c2=O)c(C)c1	?	-57%	1%
CCn1cc(C(=O)NC(C)C23CC4CC(CC(C4)C2)C3)cn1 (stereo not drawn)	6%	3%	4%
CC(C)(C)C(=O)NC(=S)NNC(=O)c1sc2ccccc2c1Cl	13µM*	-52%	-3%
